In all, about 310,000 compounds went through this assay and about 14,000 (4.5%) showed an effect of 50% or more. Effects have a minus sign here. Only a selection was taken, and strong results are over-represented in it overall.
Target: human ether-à-go-go-related gene (hERG) potassium channel (human, UniProt Q12809)
Assay: primary screen, population patch clamp on CHO cells stably expressing hERG; higher = less effect of the substance
Description: Briefly, Chinese hamster ovary (CHO) cells stably expressing the hERG channel were dislodged from tissue culture flasks and dispensed into PPC plates. […] During the recording, background leak currents were estimated by a 100 ms step to -80 mV from an initial holding potential of -70 mV and subtracted from the subsequent current measurement. The campaign was conducted in two phases using slight differences in recording protocol. In the first phase, the initial voltage pulse used a 100 ms step to -30 mV from a holding potential of -70 mV, a 2 s conditioning step to +25 mV, and a 2 s test step to -30 mV. During the second phase of the screen, the potential during the conditioning step was raised to +45 mV. In both phases of the campaign, a secondary voltage pulse was applied using the same parameters as the second phase initial pulse. The initial and secondary pulses were applied in the absence of compound, and upon application of 1 μM and 10 μM test concentrations. […]
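Note: peak tail current of the secondary pulse compared with the same well before compound.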

human ether-à-go-go-related gene (hERG) potassium channel, sequence (Q12809 whole entry, looked up): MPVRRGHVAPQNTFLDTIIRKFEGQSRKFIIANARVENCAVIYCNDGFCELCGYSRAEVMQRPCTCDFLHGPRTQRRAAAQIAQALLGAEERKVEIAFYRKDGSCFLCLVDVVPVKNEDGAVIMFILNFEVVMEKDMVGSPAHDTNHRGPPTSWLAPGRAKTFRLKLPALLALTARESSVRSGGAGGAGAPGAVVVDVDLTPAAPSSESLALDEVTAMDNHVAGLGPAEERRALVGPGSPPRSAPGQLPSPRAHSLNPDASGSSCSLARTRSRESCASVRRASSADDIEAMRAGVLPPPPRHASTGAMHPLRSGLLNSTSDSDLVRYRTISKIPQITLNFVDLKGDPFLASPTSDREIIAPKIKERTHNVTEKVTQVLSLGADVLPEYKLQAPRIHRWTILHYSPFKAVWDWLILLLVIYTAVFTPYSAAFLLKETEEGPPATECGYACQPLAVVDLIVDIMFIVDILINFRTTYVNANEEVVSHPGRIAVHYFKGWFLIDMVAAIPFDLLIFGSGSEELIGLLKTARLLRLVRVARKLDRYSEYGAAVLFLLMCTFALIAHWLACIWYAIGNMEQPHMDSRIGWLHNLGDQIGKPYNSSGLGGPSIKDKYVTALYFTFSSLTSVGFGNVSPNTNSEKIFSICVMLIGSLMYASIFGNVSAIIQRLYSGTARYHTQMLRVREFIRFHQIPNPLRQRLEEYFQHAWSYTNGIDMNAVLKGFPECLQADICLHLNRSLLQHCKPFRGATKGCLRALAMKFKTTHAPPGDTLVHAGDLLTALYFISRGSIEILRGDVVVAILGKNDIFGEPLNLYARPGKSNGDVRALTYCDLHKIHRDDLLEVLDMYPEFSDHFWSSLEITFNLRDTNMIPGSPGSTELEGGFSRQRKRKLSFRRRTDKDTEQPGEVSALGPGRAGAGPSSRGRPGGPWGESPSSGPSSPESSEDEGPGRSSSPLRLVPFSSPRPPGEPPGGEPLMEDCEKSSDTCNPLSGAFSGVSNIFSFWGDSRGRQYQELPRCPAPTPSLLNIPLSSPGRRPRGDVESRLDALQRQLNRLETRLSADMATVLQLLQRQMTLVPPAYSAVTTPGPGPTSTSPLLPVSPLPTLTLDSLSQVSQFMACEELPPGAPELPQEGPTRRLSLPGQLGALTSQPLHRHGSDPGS

| SMILES | hERG current change (%, negative = inhibition) at 10uM [%] |
| --- | --- |
| Cc1ccc([N+](=O)[O-])c(OCCN2CCc3ccccc3C2)c1.O=C(O)C(=O)O | -23.3 |
| C/C=C/c1ccc(OCCCCN2C(=O)NC(C)(C)C2=O)c(OC)c1 | -7.09 |
| O=C(CS(=O)c1cccc(C(F)(F)F)c1)Nc1ccc(Cl)cc1Cl (stereo not shown) | 8.83 |
| Cn1c(=O)n(C)c2cc(NS(=O)(=O)c3ccccc3)ccc21 | 4.09 |
| COc1ccc(C(=O)CCN2CCN(c3ccccc3OC)CC2)cc1.Cl | -50.3 |
| CC1CCC(C)(NS(=O)(=O)OCC(Cl)(Cl)Cl)CC1 (stereo not shown) | -21.7 |
| O=[N+]([O-])c1ccc(N2CCN(c3cccc(Cl)c3)CC2)cn1 | -63.2 |
| CCCCCCn1c(CN2CCN(C(=O)c3ccco3)CC2)nc2c1c(=O)n(C)c(=O)n2C | -65.8 |
| CSCCC(NC(=O)COc1ccccc1)C(=O)N1CCN(c2ccccc2)CC1 (stereo not shown) | -51.9 |
| CCc1ccc(NC(=O)C2CCN(S(=O)(=O)c3cnc[nH]3)CC2)cc1 | 9.27 |
| COc1ccccc1-n1c(-c2ccccc2)c[n+]2c1CCc1ccccc1-2.[Br-] | -74.1 |
| CC(=O)c1cccc(CN2CCCC(CCC(=O)NCc3ccccc3F)C2)c1 (stereo not shown) | -48.5 |
| CC(=O)Oc1ccccc1N1C(=O)c2ccc(C(=O)O)cc2C1=O | 11.3 |
| COc1ccccc1NC(=O)/C(=C/c1cccs1)NC(=O)c1ccco1 | -33.1 |
| COc1ccc(Nc2nc(N3CCOCC3)nc(N3CCOCC3)n2)cc1 | 11.7 |
| Cc1ccccc1-c1nc(CS(=O)(=O)CC(=O)NCCN2CCCC2)c(C)o1 | -10.4 |
| CCOC(=O)c1[nH]nc2c1C(=O)N(Cc1ccccc1)C2=O | 6.13 |
| Cc1ccc(-n2c(-c3ccccc3)c[n+]3c2CCC3)cc1.[Br-] | -50.7 |
| Cc1ccc(S(=O)(=O)N(C)c2ccc(OCC(=O)Nc3nc(-c4ccccc4)cs3)cc2)cc1 | 14.3 |
| Nc1ccc2nc(-c3ccccc3)sc2c1 | 23.4 |
| O=[N+]([O-])c1cc(C(F)(F)F)ccc1N1CCN(S(=O)(=O)c2ccc3ccccc3c2)CC1 | 9.11 |
| O=S(=O)(c1ccccc1)N1CCN(c2cc(-c3ccccc3)nc3ncnn23)CC1 | -11.8 |
| N#Cc1c(F)cccc1N1CCN(Cc2ccc3c(c2)OCO3)CC1 | -81.3 |
| CC(=O)Nc1cccc(NC(=O)CSc2ccc(-c3ccco3)nn2)c1 | 0.763 |

| SMILES | hERG current change (%, negative = inhibition) at 10uM [%] |
| --- | --- |
| Cc1sc(NC(=O)c2sc3nc4c(C)cccc4cc3c2N)c(C#N)c1C | 8.29 |
| CCCn1c(=O)[nH]c(=O)c2c1nc(-c1ccc(OC)c(Br)c1)n2CCOC | -20.1 |
| Cc1nc2sc(C(c3cccs3)N3CCN(Cc4ccccc4)CC3)c(O)n2n1 (stereo not shown) | -81.2 |
| CCOC(=O)C1(CCOC)CCN(Cc2cc3ccccc3s2)CC1 | -22.5 |
| c1ccc(-c2cn(C[C@H]3CC[C@@H]([C@@H]4CC[C@H](Cn5cc(-c6ccccc6)nn5)O4)O3)nn2)cc1 | -23.8 |
| O=C(Nc1ccccc1C(F)(F)F)N1CCN(c2ccc3nnc(-c4ccc(F)cc4)n3n2)CC1 | -65.9 |
| CCCc1cc(=O)[nH]c(-n2[nH]c3c(c2=O)CCCC3)n1 | 13.9 |
| O=C(c1ccc(F)cc1)N1CCN(Cc2ccccc2)CC1 | 0.241 |
| O=C(Nc1c(C(=O)c2ccccc2)oc2ccccc12)c1cc(-c2ccccc2O)n[nH]1 | 9.34 |
| CC(Cc1ccccc1Sc1ccc(O)cc1)N(C)C.CCO.Cl (stereo not shown) | -69.5 |
| COc1ccc(NC(=S)N2CCC(N(C)CCN3CCOCC3)CC2)cc1Cl | -26.8 |
| COc1ccccc1CCN=C(N)NS(=O)(=O)c1ccc(C)c(C)c1 | 9.37 |
| COc1ccc(/C=N/Nc2cc(C)nc3c(C)cccc23)cc1 | -57.5 |
| Cc1cc(C)c(Cn2c(=O)n(CCCC(=O)NCc3ccco3)c(=O)c3sccc32)c(C)c1 | 6.15 |
| O=C(Nc1cccc([N+](=O)[O-])c1)c1ccccc1 | 7.97 |
| O=C(CCn1cccn1)N1CCCC(N2CCN(c3cccc(C(F)(F)F)c3)CC2)C1 (stereo not shown) | -53.6 |
| N#Cc1cncc(-c2ccc3c(c2)OCCOCCOCCOCCOCCO3)n1 | -86.9 |
| O=C(c1cc(COc2cccc(C(F)(F)F)c2)on1)N1CCc2ccccc2C1 | 10.4 |
| O=C(O)c1ccc(NS(=O)(=O)c2cc(Cl)sc2Cl)cc1 | 21.3 |
| CCN(CC)C(=O)CSc1nnc(-c2ccncc2)n1N | 13.4 |
| OCCN1CCN(c2ncnc3c2c(-c2ccccc2)cn3-c2ccc(F)cc2)CC1 | -74.3 |
| CC12CCC(C(=O)N3CCN(c4ncccn4)CC3)(c3nc4ccccc4nc31)C2(C)C (stereo not shown) | -20.2 |
| CCN(c1ccccc1)S(=O)(=O)c1ccc(C(=O)Oc2ccc(C(C)=O)cc2)cc1 | 8.41 |
| CCOC(=O)c1cc2c(=O)n3ccccc3nc2n(CCOC)c1=NC(=O)C(C)(C)C | -4.45 |

| SMILES | hERG current change (%, negative = inhibition) at 10uM [%] |
| --- | --- |
| C=CCNC(=S)N1CCC(Cc2ccccc2)CC1 | -25.9 |
| COc1ccc(C)cc1Nc1n[n+](-c2ccccc2)c(-c2c(OC)ccc3ccccc23)s1.[Cl-] | -53.8 |
| Cc1sc2ncnc(NCCCN3CCCC3=O)c2c1C | 3.27 |
| CC(NCc1ccc(Cl)cc1)C(O)c1ccccc1.Cl (stereo not shown) | 0.613 |
| O=[N+]([O-])c1cccc(-c2nc3ccc([N+](=O)[O-])cc3[nH]2)c1 | 8.34 |
| Cc1csc(=O)n1CCC(=O)OCC(=O)c1ccc(Br)cc1 | -18.4 |
| COc1ccc(OC)c(CN2CCN(C(=O)c3cccc4ccccc34)CC2)c1.O=C(O)C(=O)O | -2.37 |
| CCOC(=O)c1cnc2c(OC)cccc2c1N1CCN(c2ccc(OC)cc2)CC1 | -47.1 |
| COc1ccc2[nH]c(=O)c(CN(C(C)=O)c3cccc(C)c3)cc2c1 | -8.64 |
| CCCN(CCC)CCCNC(=O)c1cn(-c2ccc(OC)cc2)c(=O)c2ccccc12 | -48 |
| CC1CCN(CCC(=O)Nc2ccccc2)CC1 | -10.1 |
| Cn1c(=O)c2c(ncn2C)n(C)c1=O | 10.1 |
| Cc1ccc(NC(=O)CCN2CCC(C(N)=O)CC2)cc1 | 17.3 |
| COc1ccc(NC(=O)CN2CCN(c3ccc(F)cc3)CC2)cc1Cl | -5.96 |
| COC(=O)C1=CN(CCCN2CCCC2=O)C=C(C(=O)OC)C1c1ccccc1C(F)(F)F | -57.1 |
| O=C(NCc1cccnc1)c1nc(-c2ccccc2)n(-c2ccccc2)n1 | -14.7 |
| COc1ccccc1C(=O)NCC(=O)NC(C)c1ccc(-n2ccnc2)cc1 (stereo not shown) | -66.4 |
| CC(C)c1ccc(NC(=O)CNC(=O)Cn2ccc3ccccc3c2=O)cc1 | 16.7 |
| Cc1ccc(NC(=O)N2CCCCC2)cc1NC(=O)N1CCCCC1 | 16.5 |
| Nn1c(SCC(=O)NC2CCCCC2)nnc1-c1ccccc1F | -3.17 |
| CC(=O)N=c1c(C#N)cc2c(=O)n3ccccc3nc2n1Cc1ccccc1 | -40.2 |
| Cc1ccc(O)c(NC(=O)c2ccc3c(c2)C(=O)N(Cc2ccco2)C3=O)c1 | 3.81 |
| CCOC(=O)c1c(C)n(C)c2ccc(O)c(CN3CCN(C)CC3)c12 | -3.46 |
| CCN(CC)CCCN=Cc1c(O)n(-c2ccc(C)cc2)c(=O)c2ccccc12 | -5.54 |

| SMILES | hERG current change (%, negative = inhibition) at 10uM [%] |
| --- | --- |
| Cc1cccc(CN2CCN(CC(=O)NCCCN3CCCC3=O)C2=O)c1 | 7 |
| O=[N+]([O-])c1ccccc1/C=C/CN1CCCCC1CO (stereo not shown) | 5.49 |
| CCN(CC)CCn1c(=S)[nH]c2cc(C(=O)N3CC(C)CC(C)C3)ccc2c1=O (stereo not shown) | -14.7 |
| CCOC(=O)c1cccc(NC(=O)CSc2nnc(COc3ccccc3)n2CC)c1 | -51.3 |
| N#Cc1nc(-c2ccc(OCc3ccccc3)cc2)oc1NCCCn1ccnc1 | -1.96 |
| CNCC(O)C(O)C(O)C(O)CO (stereo not shown) | -0.427 |
| CCN1CCN(CCCN(Cc2ccco2)C(=S)Nc2ccc(C)c(Cl)c2)CC1 | -64.8 |
| CCOc1ccc2nc(C)cc(Nc3cccc([N+](=O)[O-])c3)c2c1.Cl | -30.4 |
| CCN1CCCC1CNC(=O)c1ccc2c(c1)N(Cc1cccc(Cl)c1)C(=O)c1ccccc1S2(=O)=O (stereo not shown) | -39.7 |
| O=C(CCC1CCCN(Cc2cccc3c2OCO3)C1)NCc1ccc(F)c(F)c1 (stereo not shown) | -74.4 |
| CN(Cc1ccccc1)S(=O)(=O)c1ccc(OCC(=O)NCc2ccccn2)cc1 | -32.6 |
| CC(C)Cn1c(N)c(C(=O)COC(=O)CCNS(=O)(=O)c2ccccc2)c(=O)n(C)c1=O | -48.4 |
| Cc1ccc(S(=O)(=O)CCC(=O)OCC(=O)N2CC(=O)Nc3ccccc32)cc1 | -22.1 |
| CCOc1ccc2oc(=O)cc(CN3CCOCC3)c2c1 | -1.8 |
| CCc1nnc(NC(=O)CSc2nnc(CSc3nc(C)cc(C)n3)o2)s1 | 3.21 |
| Cc1nnc(SCC(=O)N(Cc2ccccc2)C(C)C)n1-c1ccccc1 | -5.28 |
| O=C(Nc1ccccc1)NC1CCN(CCCN2C(=O)c3ccccc3C2=O)CC1 | -61.4 |
| CCOc1ccc(C(=O)NC(=S)Nc2ccccc2N2CCCCC2)cc1[N+](=O)[O-] | 11.7 |
| CC1CCN(c2ccc(C(=O)O)cc2)CC1 | 2.86 |
| CCN(CC)CCN(C(=O)c1ccc2ccccc2c1)c1nc2cc3c(cc2s1)OCO3.Cl | -38.6 |
| CC(=O)c1ccc(OCC(=O)N(C2CCCCC2)C2CCS(=O)(=O)C2)cc1 (stereo not shown) | -2.18 |
| O=C(COc1ccc(Cl)cc1Cl)N1CCN(C(=O)c2ccco2)CC1 | 20.6 |
